Assay outcomes: PubChem BioAssay, several laboratories
PolyA inh = blocks polyadenylation in yeast reporter cells. S. cerevisiae SKY197-pL101 polyadenylation reporter, beta-gal luminescence; efflux-impaired pdr1/pdr3 knockout yeast; score 100 = 6 SD above DMSO. activity score, % at 12 µM. actives 0.02% (n = 300,000). AID 1875;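 active = lowest replicate activity score at least 50, where 100 means six control SD above control mean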;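 also: yeast exposed to compound for 9 h at 30 °C; higher score means more reporter readthrough which indicates perturbed polyadenylation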
EBNA-1 inhibitor = blocks EBNA-1 binding to DNA; EBNA-1 DNA binding, fluorescence polarization; inhibition, % at 14.8 µM; actives 0.34% (n = 300,000); in the data active = inhibition above about 28%
dFosB act = enhances mouse delta FosB homodimer DNA binding. P13346. purified delta FosB, TAMRA-CDK5 oligo fluorescence polarization; percent of positive-control signal above neutral wells. activation, % at 25 µM. actives 0.99% (n = 340,000). AID 493131;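 active = mean activation above about 17%, with every replicate also reaching it, limit read from the data, passing the limit was not always enough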
Target sequence (P13346 whole entry, looked up): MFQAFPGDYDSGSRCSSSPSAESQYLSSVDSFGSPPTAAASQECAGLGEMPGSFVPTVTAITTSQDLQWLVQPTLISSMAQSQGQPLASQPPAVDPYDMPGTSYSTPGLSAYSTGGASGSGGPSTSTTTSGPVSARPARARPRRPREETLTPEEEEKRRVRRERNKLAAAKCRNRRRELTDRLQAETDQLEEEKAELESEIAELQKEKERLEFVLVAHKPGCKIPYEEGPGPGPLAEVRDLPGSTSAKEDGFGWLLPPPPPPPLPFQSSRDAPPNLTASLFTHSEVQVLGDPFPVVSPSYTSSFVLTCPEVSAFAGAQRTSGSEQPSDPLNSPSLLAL
NALP3 yeast inh = blocks the NALP3 inflammasome reconstituted in yeast. inhibition, % at 10 µM. Yeast reconstituted NLRP3/ASC/caspase-1, beta-gal luminescence, 24 h. actives 0.39% (n = 330,000);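 active = inhibition of 50% or more; inactive = inhibition below 50%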;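 also: plate controls were induced DMSO wells for no effect and uninduced yeast grown without galactose for full effect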
NALP1 yeast inh = blocks the NALP1 inflammasome reconstituted in yeast | S. cerevisiae NALP1/ASC/caspase-1 growth, X-gal OD620, 72 h | inhibition, % at 10 µM | actives 0.61% (n = 280,000); in the data active = inhibition mostly above about 24%, no sharp cut-off; inactive = mostly below about 32%
ZTA counter = counter-screen for EBNA-1 inhibitors: inhibitors of Epstein-Barr virus ZTA; actives 0.15% (n = 320,000); inhibition, % at 11 µM; ZTA-DNA binding, fluorescence polarization; in the data active = inhibition above about 33%
Target sequence (P03206 whole entry, looked up): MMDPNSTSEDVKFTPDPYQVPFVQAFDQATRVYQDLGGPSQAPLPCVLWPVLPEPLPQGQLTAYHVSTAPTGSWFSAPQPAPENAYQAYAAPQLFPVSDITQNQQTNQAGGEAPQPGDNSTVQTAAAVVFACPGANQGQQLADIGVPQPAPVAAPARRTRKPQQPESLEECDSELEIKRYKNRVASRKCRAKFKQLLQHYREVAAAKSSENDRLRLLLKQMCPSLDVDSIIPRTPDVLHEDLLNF
* hit, by the source's call; nt = not tested or not shown; ! = not confirmed by another sample. Most compounds without a hit are left out; they make up all but 2.2% or so of the library.

SMILES	PolyA inh	EBNA-1 inhibitor	dFosB act	NALP3 yeast inh	NALP1 yeast inh	ZTA counter
CCOc1ccc(NC(=O)C2CCCN2S(=O)(=O)c2ccc(OCC)cc2)cc1 (centres undefined)	-11	7	-5	24	11	2
CCC(c1nnnn1Cc1ccccc1)N1CCN(C(=O)c2ccco2)CC1 (centres undefined)	16	8	-10	1	34*	-2
CCc1ccc(N2CC(C(=O)Nc3ccc4c(c3)OCCO4)CC2=O)cc1 (centres undefined)	1	-1	3	20	4	-5
O=C(CN(C(=O)CNC(=O)c1cccs1)c1ccc(F)cc1)NC1CCCCC1	0	-4	-11	1	13	8
CCCn1c(SCc2nc3ccccc3s2)n[nH]c1=O	6	13	-6	-4	33*	-1
CN1CCN(Cc2nc3ccccc3c(=O)n2Cc2nc(-c3cccc([N+](=O)[O-])c3)cs2)CC1	nt	nt	-5	8	34*	nt
O=C(CSc1nnc(CNC(=O)c2ccco2)o1)Nc1ccc(Br)cc1	3	2	-9	9	8	-1
O=C(COC(=O)/C=C/c1ccc([N+](=O)[O-])cc1)Nc1ccc2[nH]c(=O)[nH]c2c1	nt	nt	31*	15	nt	nt
CCN(CC)c1ccc2c(O)cc(=O)oc2c1	-3	-6	-6	3	0	-1
N#C/C(=C\c1ccc([N+](=O)[O-])o1)C(=O)Nc1ccc(F)cc1	-91	37*	-17	-8	13	79*
COc1ccc(OC)c2c1C(=O)c1ccccc1C2=O	12	5	nt	3	25	21
O=C(N/N=C/c1cccn1-c1ccc(O)cc1)c1cccc2ccccc12	7	2	22*	12	-10	-11
NS(=O)(=O)c1ccc(NC(=S)NC(=O)c2ccco2)cc1	5	-2	-5	11	41*!	0
CC(NC(=O)COC(=O)C1CCCCC1)c1ccccc1 (centres undefined)	nt	nt	-2	4	nt	nt
COc1cccc(/C=N/Nc2nc(Nc3ccccc3)nc(-n3nc(C)cc3C)n2)c1O	-102	-6	41*	47	-9	10
COc1cc(C2Nc3cccc4cccc(c34)N2)ccc1O	-7	4	52*	26	7	8
NS(=O)(=O)c1ccc(NC(=O)CCC(=O)c2ccc(Cl)s2)cc1	-7	-4	-10	7	11	-1
Cc1cc(C(=O)Cn2cnc3ccc(Cl)cc3c2=O)c(C)n1C1CC1	nt	nt	-5	nt	nt	nt
Cc1nnc(SCc2nc3ccccc3[nH]2)s1	13	6	-12	1	-1	-1
COC(=O)c1cc(Br)cn1S(=O)(=O)c1ccccc1	-22	3	-8	-25	2	-7
Cc1cc(C)c(C)c(S(=O)(=O)N2CCN(C(=O)c3ccccc3OCc3c(C)noc3C)CC2)c1C	nt	nt	-11	14	nt	14
COc1ccccc1NC(=O)CSc1nncs1	nt	nt	0	14	nt	nt
COc1ccc(N(C(C)=O)C2C=CS(=O)(=O)C2)c(OC)c1 (centres undefined)	-3	-3	0	14	39*	-2
O=C(c1ccco1)N1CCN(C(=O)c2cccc3c2C(=O)N(Cc2cccnc2)C3)CC1	7	-7	-1	9	36*	7
CC1(C)CC(=O)C2=C(C1)Nc1ccccc1NC2c1nc2ccccc2[nH]1 (centres undefined)	-8	8	7	10	39*	13
SMILES	PolyA inh	EBNA-1 inhibitor	dFosB act	NALP3 yeast inh	NALP1 yeast inh	ZTA counter
CN(C)CCCN(C(=O)CCS(=O)(=O)c1ccccc1)c1nc2cc3c(cc2s1)OCO3	28	-5	-18	40	50*	-10
Cn1c(-c2nonc2N)nc2ccccc21	2	1	0	14	29*	3
N=c1n(CCN2CCCCC2)c2ccccc2n1CC(=O)c1cccc([N+](=O)[O-])c1	14	-5	21*	29	14	8
O=C(NCCCN1CCOCC1)c1ccc(CS(=O)(=O)Cc2ccccc2Cl)o1	12	0	-4	1	29*	-18
Cc1cn(CC(=O)NCCN2CCOCC2)c(=O)[nH]c1=O	nt	nt	-2	nt	nt	nt
Cc1ccc(NC(=O)CSc2nnc3c(n2)[nH]c2ccccc23)cc1	18	2	-2	-1	9	-3
CCN(CC)S(=O)(=O)c1cccc(NC(=O)CCNC(=O)NC23CC4CC(CC(C4)C2)C3)c1	-4	-8	-13	12	nt	2
O=C(Cn1nc(C(=O)O)c2ccccc2c1=O)Nc1cccc(S(=O)(=O)N2CCCC2)c1	nt	nt	-9	3	nt	nt
COc1cccc(C(=O)Nc2nnc(-c3ccc(F)cc3)o2)c1	-5	10	2	29	-13	6
CCCCNCCOCCOc1ccc(Cl)cc1Br	-16	-11	-6	25	52*	-10
COCCn1c(=N)c(C(=O)NCCc2ccccc2)cc2c(=O)n3cccc(C)c3nc21	-5	-12	-2	18	nt	3
Cc1onc(-c2ccccc2)c1C(=O)Nc1ccnn1C1CCCCC1	-11	-6	5	3	32*	-7
COc1ccc(/C=N/NC(=O)COc2cccc3cccnc23)cc1OC	1	-4	31*	1	0	-8
CCOC(=O)C1=C(COC(=O)/C=C/c2ccc(OC)cc2OC)NC(=O)NC1C (centres undefined)	-8	6	-12	8	nt	2
COCCNC(=O)c1cc2nc3c(c(C(F)(F)F)n2n1)CCc1ccccc1-3	-2	-1	-11	-12	30*	4
CCCCOc1ccc(C(=O)CCN2CCCCC2)cc1	-4	5	7	37	46*	6
CC(=O)c1cc(F)c(N2CCOCC2)cc1C	18	-1	0	27	44*	-7
CC(C)CC(Nc1ncnc2scc(-c3ccccc3)c12)C(=O)O (centres undefined)	60*	-13	-2	6	4	-5
CCOc1ccc(N(CC(=O)NCC2CCCO2)S(=O)(=O)c2ccc(SC)cc2)cc1 (centres undefined)	15	5	2	3	34*	-15
Cc1cc(C)cc(NC(=O)CC2Oc3ccc(C)cc3NC2=O)c1 (centres undefined)	5	21	32*	0	2	-5
Nc1ccc2c(c1)-c1ccc(F)cc1C2=O	nt	nt	-3	nt	nt	nt
CCOC(=O)c1c(NC(C)=O)sc2c(OCC(O)CNC(C)(C)C)c(Br)ccc12 (centres undefined)	-11	-16	-26	15	26*	-9
O=C1Nc2cc(C(=O)NCCCN3CCCC3)ccc2S/C1=C/c1ccccc1F	-13	6	-23	-9	18	-13
C#CCOCCOCCOCCNc1nc(N2CCN(C(=O)[C@H](CO)n3cc([C@@H](N)C(C)C)nn3)CC2)nc(N2CCN(C(=O)[C@H](CO)n3cc([C@@H](N)C(C)C)nn3)CC2)n1	nt	nt	-3	nt	nt	nt
